Screening results from PubChem.
PLC-beta3 inh = inhibitors of human phospholipase C beta3; Q01970; Purified PLC-beta3, fluorogenic substrate, fluorescence; inhibition, % at 12.2 µM; 0.18% of 370,000 active; AID 720704; in the data active = inhibition above about 11%
Target sequence (Q01970 whole entry, looked up): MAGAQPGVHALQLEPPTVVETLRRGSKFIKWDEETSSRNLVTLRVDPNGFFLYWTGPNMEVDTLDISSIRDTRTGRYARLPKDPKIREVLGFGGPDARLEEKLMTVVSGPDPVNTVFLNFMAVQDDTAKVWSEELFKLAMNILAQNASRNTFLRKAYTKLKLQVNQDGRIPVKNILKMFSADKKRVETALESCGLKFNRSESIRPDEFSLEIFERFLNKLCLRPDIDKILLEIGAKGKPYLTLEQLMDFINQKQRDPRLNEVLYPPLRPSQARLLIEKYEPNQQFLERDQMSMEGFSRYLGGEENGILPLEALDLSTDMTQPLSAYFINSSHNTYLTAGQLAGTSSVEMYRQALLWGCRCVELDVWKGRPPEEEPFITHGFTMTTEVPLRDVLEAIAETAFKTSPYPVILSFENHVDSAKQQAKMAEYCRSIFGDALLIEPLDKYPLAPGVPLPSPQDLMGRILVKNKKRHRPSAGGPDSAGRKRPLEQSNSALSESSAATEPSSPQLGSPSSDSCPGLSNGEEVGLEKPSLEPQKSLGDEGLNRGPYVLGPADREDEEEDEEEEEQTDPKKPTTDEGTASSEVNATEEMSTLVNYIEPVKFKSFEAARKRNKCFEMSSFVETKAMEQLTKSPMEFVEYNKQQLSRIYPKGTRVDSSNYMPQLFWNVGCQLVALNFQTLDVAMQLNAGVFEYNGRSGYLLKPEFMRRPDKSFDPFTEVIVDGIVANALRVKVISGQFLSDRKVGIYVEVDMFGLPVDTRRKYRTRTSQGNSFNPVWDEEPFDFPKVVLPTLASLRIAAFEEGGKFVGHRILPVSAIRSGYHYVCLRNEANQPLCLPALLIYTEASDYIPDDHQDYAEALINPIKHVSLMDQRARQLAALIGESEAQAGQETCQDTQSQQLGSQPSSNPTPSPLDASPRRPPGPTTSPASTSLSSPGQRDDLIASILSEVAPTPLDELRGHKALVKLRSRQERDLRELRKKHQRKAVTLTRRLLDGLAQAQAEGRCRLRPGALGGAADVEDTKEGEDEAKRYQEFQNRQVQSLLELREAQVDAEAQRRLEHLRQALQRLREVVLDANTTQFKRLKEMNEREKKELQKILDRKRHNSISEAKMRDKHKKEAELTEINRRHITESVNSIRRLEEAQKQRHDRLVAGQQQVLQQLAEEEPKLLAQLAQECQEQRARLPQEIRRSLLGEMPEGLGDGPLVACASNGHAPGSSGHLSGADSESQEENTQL
Rce1 inhib = blocks yeast Ras-converting enzyme. yeast membranes, quenched prenylated peptide cleavage fluorescence. calls only. 0.27% of 290,000 active. AID 2563;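 active = fall in fluorescence gain of 50% or more versus controls, with final raw signal at or below 3038400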
NPR1 activator = GC-A (human) enzyme activation | P16066 | HEK293 GC-A cells, cGMP TR-FRET, EC30 ANP; 0% at EC30 ANP, 100% saturating ANP | activation, % at 10 µM | 0.14% of 370,000 active; in the data active = activation above about 40%
PLC-gamma1 inh = PLC-gamma1 (human) inhibition, primary screen; purified PLC-gamma1, fluorogenic substrate, fluorescence; inhibition, % at 12.2 µM; AID 720700; P19174; 0.84% of 370,000 active; in the data active = inhibition above about 9.5%
PfM18AAP inh = blocks P. falciparum M18 aspartyl aminopeptidase; recombinant PfM18AAP, H-Glu-NHMec fluorogenic cleavage; inhibition, % at 7.35 µM; 1.2% of 290,000 active;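 active = inhibition above the campaign mean inhibition over all tested compounds plus 3 SD, cut at about 28% in these data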
GC-B act = GC-B (human) receptor activation; 0.11% of 370,000 active; P20594; HEK293-GC-B cells, CNP EC30, cGMP TR-FRET; 0% at EC30 CNP, 100% saturating CNP; activation, % at 10 µM;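 active = activation at 10 µM reaching about 35% in either raw or pattern-adjusted values, limit read from the data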
A number is an active result; n = inactive; x = no result given; + = active, no number. This is a sample that favours compounds with a hit; in the whole collection about 2.2% have one here.

SMILES	PLC-beta3 inh	Rce1 inhib	NPR1 activator	PLC-gamma1 inh	PfM18AAP inh	GC-B act
COc1ccccc1CC1(C)C(=O)Nc2ccc(S(=O)(=O)NC3CCCCC3)cc21 (stereo not given)	n	x	n	n	x	n
O=S(=O)(Nc1ccc(NS(=O)(=O)c2ccccc2)c(Cl)c1)c1ccccc1	n	x	n	n	x	n
C[C@H]1[C@@H](OC(=O)NCc2ccccc2)CC[C@@]23CCCN2C(=O)CCC[C@@H]13	n	x	n	n	x	n
COC(=O)[C@]12C[C@H](CC(=O)NCc3ccc(OC)c(OC)c3)C(=O)N(Cc3ccco3)C1=C[C@H](C1CCCC1)O[C@@H]2C	n	x	n	n	x	n
COc1ccc(/C=N/NC(=S)Nc2ccccc2)cc1	n	n	n	n	31	n
COc1ccc(-c2nn(-c3ccccc3)cc2/C=N/NC(=S)NC(C)C)cc1OC	n	n	n	n	n	42
CCCc1cc(C(=O)Nc2sc(C)c(C)c2C(=O)OCC)no1	n	x	n	n	35	n
CC(C)Cc1nc(N2CCN(C(=O)c3ccco3)CC2)c(C#N)c2c1CCCC2	n	n	n	n	n	119
CN1C(=O)C[C@@](C#N)(C(=O)Nc2nc3ccc(F)cc3s2)[C@H]1c1ccccc1	n	x	n	n	x	n
O=[N+]([O-])c1ncccc1OCCOc1ccc(Cl)cc1Cl	n	x	47	n	x	n
Cc1ccc(OCc2nnc(SCC(=O)Nc3cccc4ccccc34)n2Cc2ccco2)cc1	n	x	n	n	x	n
Cc1ccc(/C=C2/NC(=O)N(Cc3ccccc3F)C2=O)o1	n	n	60	n	n	42
Cc1ccc(Cn2cc(C(=O)c3ccc(F)cc3)c(=O)c3cc4c(cc32)OCCO4)cc1	n	n	n	n	n	38
COc1ccc(CCNC(=O)C2CCCN(c3nc4ccccc4s3)C2)cc1OC (stereo not given)	n	x	n	n	n	n
C/C(=N/Nc1ccc(C(=O)O)cc1)c1ccc(O)c(O)c1O	n	n	n	n	51.5	n
O=[N+]([O-])c1nn(-c2ccc(Cl)cc2)n(O)c1=NCc1cccnc1	n	n	40.8	n	n	n
CC(C)c1ccc(/C=C2\SC(=S)N(CCC(=O)NCCCn3ccnc3)C2=O)cc1	n	+	n	n	n	n
CC1CCc2c(sc(N)c2C(N)=O)C1 (stereo not given)	n	n	n	n	29	n
CCCCCCCCNC(C)C(O)c1ccc(SC(C)C)cc1 (stereo not given)	n	+	n	n	n	n
Cc1[nH]n(-c2ccccc2)c(=O)c1C(c1cccc([N+](=O)[O-])c1)c1c(C)[nH]n(-c2ccccc2)c1=O	n	n	n	13	n	n
COc1ccc(/C=N/Nc2nc3ccccc3s2)cc1O	n	n	n	n	n	n
CN(C)CCN(C(=O)c1ccc2ccccc2c1)c1nc2c(F)cc(F)cc2s1	n	n	n	n	n	n
C[C@](N)(Cc1ccc(O)c(O)c1)C(=O)O	n	x	n	n	65	n
CN(C)c1cccc(/C=C2\CC3(OC(=O)c4ccc(Cl)cc4)CCCN2C3)c1 (stereo not given)	n	x	n	n	x	n
CCCCNC(=O)O[C@H]1CC[C@@]23CCCN2C(=O)CCC[C@H]3[C@H]1CCC	n	x	n	n	x	n
SMILES	PLC-beta3 inh	Rce1 inhib	NPR1 activator	PLC-gamma1 inh	PfM18AAP inh	GC-B act
Nc1nc2c(ncn2[C@@H]2O[C@H](C(=O)NCCCN3CCCC3=O)[C@@H](O)[C@H]2O)c(=O)[nH]1	n	x	48.9	n	x	45.3
O=C(NCc1ccco1)C(c1ccccc1)N(C(=O)Cc1cccs1)c1cccnc1 (stereo not given)	n	n	n	n	n	n
O=C(Cc1ccc(NC(=O)C2CCCN(C(=O)C3CCCC3)C2)cc1)Nc1ccc(C(=O)N2CCOCC2)cc1 (stereo not given)	n	x	n	n	x	n
O=C(N/N=C/c1c(O)ccc2ccccc12)c1cccnc1	n	n	n	n	31	n
CCCCNC(=O)C[C@H]1C[C@@]2(C(=O)OCC)CCCC3=C2N(CCC3)C1=O	n	x	n	n	x	n
Brc1ccc(OCCCCCN2CCOCC2)cc1	n	n	n	9.7	n	n
COc1ccc2[nH]c(C(=O)NCCCn3ccnc3)cc2c1	x	+	x	x	n	x
CCN(CC)S(=O)(=O)c1ccc(C(=O)/C=C/c2ccc(-c3ccc([N+](=O)[O-])cc3)o2)cc1	n	n	n	n	28.2	n
Cc1ccc(Nc2nc(-c3ccc(S(=O)(=O)N4CCCC4)cc3)cs2)cc1C	x	n	x	x	n	x
O=C(C[C@@H]1C/C=C\C[C@@H](Cc2ccc(F)cc2)C(=O)OC[C@H]2CCCN2C1=O)NCCO	n	x	n	n	x	n
